# In PubChem BioAssay (EPA / NIEHS):
# Activity calls are given as the source filed them. The calls were made as follows: active = hit-call score of the fitted dose curve at least 0.9, where 1 is the maximum; inactive = score below 0.9.
# What was measured:
# Details in all cases: mRNA level, 48 h; actives raise or lower the signal
# [1] = read-out: Fatty Acid-Binding Protein 1 (FABP1), FABP1 (gene 2168); assay: LTEA_HepaRG_FABP1: Life Technologies and Expression Analysis (LTEA) Assay for Fatty Acid-Binding Protein 1 (FABP1) using HepaRG (AID 2283494)
# Outline: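 HepaRG, 48 h post-plating switched to serum-free induction medium, then dosed 48 h (duplicate, 8 pts, ≤100 uM, 0.5% DMSO). RNA → Fluidigm TaqMan qRT-PCR, FABP1 normed to ACTB/GAPDH/POLR2A. Bidirectional curve fit vs DMSO.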
# [2] = read-out: Cytochrome P450 4A22 (Homo sapiens) (UniProt Q5TCH4); assay: LTEA_HepaRG_CYP4A22: Life Technologies and Expression Analysis (LTEA) Assay for Cytochrome P450 4A22 (CYP4A22) using HepaRG (AID 2283495)
# Outline: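 Differentiated HepaRG cells in serum-free induction medium exposed 48 h in duplicate to eight half-log concentrations up to 100 uM in 0.5% DMSO. CYP4A22 mRNA quantified by TaqMan qRT-PCR, normalized to ACTB, GAPDH and POLR2A; bidirectional fit versus DMSO.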
# [3] = read-out: Cytochrome P450 7A1 (Homo sapiens) (UniProt P22680); assay: LTEA_HepaRG_CYP7A1: Life Technologies and Expression Analysis (LTEA) Assay for Cytochrome P450 7A1 (CYP7A1) using HepaRG (AID 2283496)
# Outline: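 Gene expression endpoint in human HepaRG liver cells treated for 48 h with test chemicals (up to 100 uM, 0.5% DMSO). Values come from bidirectional concentration-response fitting versus DMSO.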
# [4] = read-out: Glutathione S-Transferase (GSTA2), GSTA2 (gene 2939); assay: LTEA_HepaRG_GSTA2: Life Technologies and Expression Analysis (LTEA) Assay for Glutathione S-Transferase (GSTA2) using HepaRG (AID 2283497)
# Outline: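 HepaRG, 48 h dosing, 8-pt half-log CRC from 100 uM, 0.5% DMSO vehicle, n=2; RNA → Fluidigm TaqMan qRT-PCR; GSTA2 vs ACTB/GAPDH/POLR2A; gain/loss fit vs DMSO.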
# [5] = read-out: Glutamate-cysteine ligase catalytic (GCLC), GCLC (gene 2729); assay: LTEA_HepaRG_GCLC: Life Technologies and Expression Analysis (LTEA) Assay for Glutamate-cysteine ligase catalytic (GCLC) using HepaRG (AID 2283498)
# Outline: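 Read-out is GCLC transcript level by Fluidigm-based TaqMan qRT-PCR, normalized to three housekeeping genes and fitted in both directions relative to 0.5% DMSO. Human HepaRG cells received chemicals for 48 h, up to 100 uM.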
# [6] = read-out: growth arrest and DNA damage 45 (GADD45G), GADD45G (gene 10912); assay: LTEA_HepaRG_GADD45G: Life Technologies and Expression Analysis (LTEA) Assay for growth arrest and DNA damage 45 (GADD45G) using HepaRG (AID 2283499)
# Outline: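 Differentiated human HepaRG cells, 48 h post-plating, exposed 48 h in serum-free induction medium to 8 half-log concentrations (top 100 uM, 0.5% DMSO) in duplicate. GADD45G mRNA measured by Fluidigm TaqMan qRT-PCR, normalized to ACTB, GAPDH, POLR2A; bidirectional fit versus DMSO.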
# [7] = read-out: Glutamate-cysteine ligase regulatory (GCLM), GCLM (gene 2730); assay: LTEA_HepaRG_GCLM: Life Technologies and Expression Analysis (LTEA) Assay for Glutamate-cysteine ligase regulatory (GCLM) using HepaRG (AID 2283500)
# Outline: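 Human liver HepaRG cultures receive test chemicals for 48 hours at up to 100 uM in 0.5% DMSO. GCLM expression is measured by qRT-PCR and analysed for increases or decreases against vehicle.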
# [8] = read-out: Glutathione S-transferase M3 (GSTM3), GSTM3 (gene 2947); assay: LTEA_HepaRG_GSTM3: Life Technologies and Expression Analysis (LTEA) Assay for Glutathione S-transferase M3 (GSTM3) using HepaRG (AID 2283501)
# Outline: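 Differentiated human HepaRG cells were exposed in duplicate for 48 h in serum-free induction medium, 8 points from 100 uM top in half-log steps, 0.5% DMSO. GSTM3 mRNA was measured by TaqMan qRT-PCR, normalized to ACTB, GAPDH and POLR2A; bidirectional fit versus DMSO.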
# [9] = read-out: Heat shock 70 kDa protein 1 (HSPA1A), gene 3303; assay: LTEA_HepaRG_HSPA1A: Life Technologies and Expression Analysis (LTEA) Assay for Heat shock 70 kDa protein 1 (HSPA1A) using HepaRG (AID 2283502)
# Outline: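 HSPA1A induction in human HepaRG liver cells is measured after 48 h of chemical treatment (100 uM maximum, 0.5% DMSO vehicle). Expression comes from qRT-PCR normalized to endogenous controls.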
# [10] = read-out: Hypoxia-inducible factor 1-alpha (Homo sapiens) (UniProt Q16665); assay: LTEA_HepaRG_HIF1A: Life Technologies and Expression Analysis (LTEA) Assay for Hypoxia-inducible factor 1 (HIF1A) Trancription factor using HepaRG (AID 2283503)
# Outline: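 HepaRG, 48 h exposure, 8-pt half-log series from 100 uM, 0.5% DMSO vehicle, duplicates. Readout: HIF1A transcript by qRT-PCR (Fluidigm array), housekeeping-normalised. Bidirectional curve fit vs DMSO baseline.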
# [11] = read-out: 3-Hydroxy-3-Methylglutaryl-CoA Synthase 2 (HMGCS2), HMGCS2 (gene 3158); assay: LTEA_HepaRG_HMGCS2: Life Technologies and Expression Analysis (LTEA) Assay for 3-Hydroxy-3-Methylglutaryl-CoA Synthase 2 (HMGCS2) using HepaRG (AID 2283504)
# Outline: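 Human HepaRG cells in serum-free induction medium were exposed in duplicate for 48 h to 8-point half-log series from 100 uM top in 0.5% DMSO. HMGCS2 mRNA measured by TaqMan qRT-PCR, normalised to ACTB, GAPDH, POLR2A; bidirectional fit versus DMSO.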
# HGF (gene 3082) = assay: LTEA_HepaRG_HGF: Life Technologies and Expression Analysis (LTEA) Assay for Hepatocyte Growth Facto (HGF) using HepaRG (AID 2283505)
# Outline: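 Differentiated HepaRG cells in serum-free induction medium exposed 48 h in duplicate, 8 half-log concentrations from 100 uM in 0.5% DMSO. HGF mRNA by qRT-PCR, normalised to ACTB, GAPDH, POLR2A; bidirectional fitting.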
# [12] = read-out: Insulin Like Growth Factor 1 (IGF1), IGF1 (gene 3479); assay: LTEA_HepaRG_IGF1: Life Technologies and Expression Analysis (LTEA) Assay for Insulin Like Growth Factor 1 (IGF1) using HepaRG (AID 2283506)
# Outline: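 Using human HepaRG liver cells, IGF1 transcript induction or suppression is measured 48 h after dosing across eight concentrations capped at 100 uM. Values derive from bidirectional concentration-response fitting with DMSO as baseline.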
# [13] = read-out: Intercellular Adhesion Molecule 1 (ICAM1), ICAM1 (gene 3383); assay: LTEA_HepaRG_ICAM1: Life Technologies and Expression Analysis (LTEA) Assay for Intercellular Adhesion Molecule 1 (ICAM1) using HepaRG (AID 2283507)
# Outline: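 Differentiated human HepaRG cells in serum-free induction medium exposed 48 h in duplicate to 8 half-log concentrations (top 100 uM, 0.5% DMSO). ICAM1 mRNA quantified by TaqMan qRT-PCR, normalized to ACTB, GAPDH and POLR2A; bidirectional fitting versus DMSO.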
# [14] = read-out: Insulin-like growth factor-binding protein 1 (IGFBP1), IGFBP1 (gene 3484); assay: LTEA_HepaRG_IGFBP1: Life Technologies and Expression Analysis (LTEA) Assay for Insulin-like growth factor-binding protein 1 (IGFBP1) using HepaRG (AID 2283508)
# Outline: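 HepaRG cells, plated 48 h then switched to serum-free induction medium, exposed in duplicate for 48 h to 8-point half-log series from 100 uM in 0.5% DMSO. mRNA measured by qRT-PCR, normalized to ACTB/GAPDH/POLR2A; bidirectional fit versus DMSO.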
# [15] = read-out: Interleukin 6 (IL6), IL6 (gene 3569); assay: LTEA_HepaRG_IL6: Life Technologies and Expression Analysis (LTEA) Assay for Interleukin 6 (IL6) using HepaRG (AID 2283509)
# Outline: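 HepaRG, ~100,000 cells/well, 48 h pre-culture; serum-free induction medium; cmpd 8-pt half-log from 100 uM, 0.5% DMSO, duplicate, 48 h. Lysis in RLT, TaqMan qRT-PCR; gain or loss vs DMSO.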
# [16] = read-out: Interleukin 6 Receptor (IL6R), IL6R (gene 3570); assay: LTEA_HepaRG_IL6R: Life Technologies and Expression Analysis (LTEA) Assay for Interleukin 6 Receptor (IL6R) using HepaRG (AID 2283510);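 as to AC50: TaqMan qRT-PCR signal normalized to ACTB GAPDH and POLR2A housekeeping genes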
# Outline: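 Concentration-response in human liver HepaRG cells: eight concentrations from 100 uM downward by half-logs, 48 h exposure, 0.5% DMSO vehicle. IL6R mRNA change measured by qRT-PCR and fitted in both directions relative to vehicle.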
# [17] = read-out: Potassium channel subfamily K member 1 (KCNK1), KCNK1 (gene 3775); assay: LTEA_HepaRG_KCNK1: Life Technologies and Expression Analysis (LTEA) Assay for Potassium channel subfamily K member 1 (KCNK1) using HepaRG (AID 2283511)
# Outline: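 Gain or loss of KCNK1 mRNA is the read-out, quantified by qRT-PCR against three housekeeping genes after 48 h chemical treatment of human HepaRG liver cells. Concentrations ran from 100 uM downward in half-log steps, vehicle 0.5% DMSO.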
# [18] = read-out: Keratin 19 (KRT19), KRT19 (gene 3880); assay: LTEA_HepaRG_KRT19: Life Technologies and Expression Analysis (LTEA) Assay for Keratin 19 (KRT19) using HepaRG (AID 2283512)
# Outline: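 Differentiated HepaRG cells in serum-free induction medium, exposed 48 h in duplicate to 8 half-log concentrations up to 100 uM in 0.5% DMSO. KRT19 mRNA by qRT-PCR, normalized to ACTB, GAPDH, POLR2A; bidirectional fit vs DMSO.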
# [19] = read-out: JUN Transcription Factor, JUN (gene 3725); assay: LTEA_HepaRG_JUN: Life Technologies and Expression Analysis (LTEA) Assay for JUN Transcription Factor using HepaRG (AID 2283513)
# Outline: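 Human HepaRG liver cells receive test chemicals in 0.5% DMSO for 48 h across an eight-point range topping at 100 uM. Expression changes in JUN are scored in both directions against the DMSO vehicle.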
# Chain of Hypoxia-inducible factor 1-alpha (Homo sapiens) (Q16665 whole entry, looked up): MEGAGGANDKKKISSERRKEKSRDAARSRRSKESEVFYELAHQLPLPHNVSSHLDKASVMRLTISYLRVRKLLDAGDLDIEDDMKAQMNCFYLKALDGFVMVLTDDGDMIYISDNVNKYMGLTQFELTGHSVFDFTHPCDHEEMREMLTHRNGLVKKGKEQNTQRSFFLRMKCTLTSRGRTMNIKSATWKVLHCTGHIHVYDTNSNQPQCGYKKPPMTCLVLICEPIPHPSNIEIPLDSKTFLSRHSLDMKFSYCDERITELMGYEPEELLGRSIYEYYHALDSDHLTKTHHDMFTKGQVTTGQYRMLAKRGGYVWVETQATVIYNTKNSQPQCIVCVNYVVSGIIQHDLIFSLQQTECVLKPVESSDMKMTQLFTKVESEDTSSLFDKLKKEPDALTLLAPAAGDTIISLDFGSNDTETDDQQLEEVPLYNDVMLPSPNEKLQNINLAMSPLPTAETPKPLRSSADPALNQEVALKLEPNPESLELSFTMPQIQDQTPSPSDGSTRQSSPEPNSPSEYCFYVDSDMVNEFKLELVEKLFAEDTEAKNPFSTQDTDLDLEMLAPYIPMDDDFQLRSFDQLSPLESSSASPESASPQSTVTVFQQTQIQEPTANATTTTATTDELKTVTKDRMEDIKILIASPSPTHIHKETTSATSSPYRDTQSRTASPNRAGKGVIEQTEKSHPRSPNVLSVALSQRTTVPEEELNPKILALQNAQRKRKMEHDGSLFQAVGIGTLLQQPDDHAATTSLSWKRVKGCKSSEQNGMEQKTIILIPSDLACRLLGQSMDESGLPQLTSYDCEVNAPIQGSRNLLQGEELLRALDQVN
compound,measurement,setting,value
C#CCOS(=O)OC1CCCCC1Oc1ccc(C(C)(C)C)cc1 (centres undefined),AC50,[1],18.7 µM (active)
same,outcome,[2],inactive
same,AC50,[3],26.6 µM (active)
same,AC50,[4],27.7 µM (active)
same,AC50,[5],28.2 µM (active)
same,AC50,[6],12.7 µM (active)
same,AC50,[7],9.92 µM (active)
same,AC50,[8],29.7 µM (active)
same,AC50,[9],27.2 µM (active)
same,AC50,[10],26.4 µM (active)
same,AC50,[11],25.6 µM (active)
same,AC50,HGF (gene 3082),20.1 µM (active)
same,AC50,[12],19.5 µM (active)
same,outcome,[13],inactive
same,AC50,[14],14.6 µM (active)
same,AC50,[15],23.1 µM (active)
same,AC50,[16],14.5 µM (active)
same,AC50,[17],21.5 µM (active)
same,AC50,[18],12.8 µM (active)
same,outcome,[19],inactive
COc1nc(NC(C)C)nc(NC(C)C)n1,AC50,[1],23.1 µM (active)
same,outcome,[2],inactive
same,outcome,[3],inactive
same,outcome,[4],inactive
same,outcome,[5],inactive
same,outcome,[6],inactive
same,outcome,[7],inactive
same,outcome,[8],inactive
same,outcome,[9],inactive
same,outcome,[10],inactive
same,outcome,[11],inactive
same,outcome,HGF (gene 3082),inactive
same,AC50,[12],66.2 µM (active)
same,outcome,[13],inactive
same,outcome,[14],inactive
same,outcome,[15],inactive
same,outcome,[16],inactive
same,outcome,[17],inactive
same,AC50,[18],39.4 µM (active)
same,outcome,[19],inactive
CCNc1nc(Cl)nc(NCC)n1,outcome,[1],inactive
same,outcome,[2],inactive
same,outcome,[3],inactive
same,outcome,[4],inactive
same,outcome,[5],inactive
same,outcome,[6],inactive
same,outcome,[7],inactive
same,outcome,[8],inactive
same,outcome,[9],inactive
same,outcome,[10],inactive
same,outcome,[11],inactive
same,outcome,HGF (gene 3082),inactive
same,outcome,[12],inactive
same,outcome,[13],inactive
same,outcome,[14],inactive
same,outcome,[15],inactive
same,outcome,[16],inactive
same,outcome,[17],inactive
same,outcome,[18],inactive
same,outcome,[19],inactive
CC(C)Oc1cc(-n2nc(C(C)(C)C)oc2=O)c(Cl)cc1Cl,AC50,[1],19.4 µM (active)
same,AC50,[2],50 µM (active)
same,AC50,[3],33.3 µM (active)
same,AC50,[4],80.8 µM (active)
same,AC50,[5],86.2 µM (active)
same,AC50,[6],77.8 µM (active)
same,AC50,[7],50 µM (active)
same,outcome,[8],inactive
same,outcome,[9],inactive
same,outcome,[10],inactive
same,AC50,[11],61.9 µM (active)
same,outcome,HGF (gene 3082),inactive
same,AC50,[12],28.7 µM (active)
same,outcome,[13],inactive
same,AC50,[14],76.8 µM (active)
same,outcome,[15],inactive
same,outcome,[16],inactive
same,outcome,[17],inactive
same,AC50,[18],50 µM (active)
same,outcome,[19],inactive
COC(=O)C=C(C)OP(=O)(OC)OC,outcome,[1],inactive
same,outcome,[2],inactive
same,AC50,[3],14.7 µM (active)
same,outcome,[4],inactive
same,outcome,[5],inactive
same,outcome,[6],inactive
same,outcome,[7],inactive
same,outcome,[8],inactive
same,outcome,[9],inactive
same,outcome,[11],inactive
same,outcome,HGF (gene 3082),inactive
same,outcome,[12],inactive
same,outcome,[13],inactive
same,outcome,[14],inactive
same,outcome,[15],inactive
same,outcome,[16],inactive
same,outcome,[17],inactive
same,outcome,[18],inactive
same,outcome,[19],inactive
